ELG1 genotox – induces genotoxicity in HEK293T cells with luciferase-tagged ELG1 | HEK293T ELG1-luciferase reporter, luminescence, 16 h | Potency, µM (top dose mostly 46 µM), for the others: at the top dose activity change, positive = activation, most hits filed as activators | 330,000 tested, 1.3% active | AID 504466; further: % of control where 0% means no effect; nearly all actives have a fitted effect of over 60% in size
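Genotoxicity was scored as increased ELG1-luciferase reporter signal, measured by ONE-Glo luminescence (30 min, room temperature). Compound or vehicle exposure of the HEK293T reporter cells lasted 16 hr at 37°C.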
Rab9 promoter act – Rab9 promoter activation. AID 485297. 320,000 tested, 2.8% active. Potency, µM (series often up to 9.22 µM), for inactives: at the top dose activation, negative = inhibition, most hits filed as activators. Huh7 Rab9 promoter-luciferase reporter, luminescence, 24 h; further: % of control where 0% means no effect; nearly all actives have a fitted effect of over 60% in size
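Luciferase signal after 10 min detection reagent at ambient indicates Rab9 promoter upregulation; stably transfected Huh7 cells were treated 24 h with compound in DMSO at 37 °C, 5% CO2.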
NPC1 prom act – activates the NPC1 promoter | Potency, µM (highest dose often 9.22 µM), for inactives: at the top dose activation, usual class: activators | Huh7 NPC1 promoter luciferase reporter, 24 h | 320,000 tested, 2.4% active; further: % of control where 0% means no effect; nearly all actives have a fitted effect of over 60% in size
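Luciferase expression driven by the NPC1 promoter was measured in stably transfected Huh7 cells after a 24 h compound incubation, using a luciferase reagent and a luminescence read.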
SMN2 splice enh – SMN2 splice variant enhancement; HEK293 SMN2-luciferase splicing reporter, luminescence, 30-36 h; Potency, µM (doses to about 46.1 µM), inactives show top-dose activity change, positive = activation, most hits filed as activators; 210,000 tested, 2.8% active; further: % of control where 0% means no effect; nearly all actives have a fitted effect of over 55% in size
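HEK293 cells carry an SMN2 […]–luciferase reporter in which exon 7 inclusion puts luciferase in frame. Cells were plated 10-12 h before compound addition, then incubated 30-36 h at 37C. ONE-Glo luminescence was read; sodium butyrate at 4.5 mM final served as control.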
FLuc modulator – counter-screen for miR-21 project: firefly luciferase inhibitors or activators | P08659 | purified FLuc, Km substrates, luminescence inhibition | Potency, µM (top dose mostly 57.5 µM), for the others: top-dose activity change, negative = inhibition, usual class: inhibitors | 360,000 tested, 6.9% active | AID 588342;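 further: plate controls were vehicle for no effect and reference inhibitor for full effect; nearly all actives have a fitted effect of over 55% in size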
Target sequence (P08659 whole entry, looked up): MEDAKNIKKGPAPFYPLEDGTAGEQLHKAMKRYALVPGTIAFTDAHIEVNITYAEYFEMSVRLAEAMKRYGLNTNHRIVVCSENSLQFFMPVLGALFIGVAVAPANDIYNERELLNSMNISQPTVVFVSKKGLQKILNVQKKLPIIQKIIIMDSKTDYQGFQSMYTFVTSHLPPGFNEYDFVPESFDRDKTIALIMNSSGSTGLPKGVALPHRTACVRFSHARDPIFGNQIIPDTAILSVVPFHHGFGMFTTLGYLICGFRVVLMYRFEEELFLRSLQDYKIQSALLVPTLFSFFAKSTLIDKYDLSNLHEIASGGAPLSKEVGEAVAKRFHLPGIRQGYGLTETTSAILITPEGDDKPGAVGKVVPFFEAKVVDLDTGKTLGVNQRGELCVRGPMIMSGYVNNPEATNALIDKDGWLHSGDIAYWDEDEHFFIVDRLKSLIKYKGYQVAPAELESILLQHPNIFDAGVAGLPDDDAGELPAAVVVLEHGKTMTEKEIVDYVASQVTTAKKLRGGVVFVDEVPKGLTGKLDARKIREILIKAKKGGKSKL
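Purified P. pyralis luciferase (10nM final) with 10uM D-luciferin and 10uM ATP (Km levels) in 50mM Tris acetate pH 7.5, 10mM Mg acetate, 0.01% Tween-20, 0.05% BSA; qHTS 6-point titration, ~60 µM downward; luminescence read.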
Active calls of the source: *; [ ] = remark or other dose. Sampled rows, rich in hits. Any-hit rate of the full collection: about 7.4%. The call rests on the fitted dose curve; in most records, active means well fitted curve in the direction sought with a large enough effect; inconclusive means small, poorly fitted or top-dose-only effect, or another doubt; inactive means no such curve, though single readings can be large; an effect the other way counts as inactive or inconclusive. Potency means the concentration at half of the fitted maximal effect.

Results for C/C(=N\NC(=O)c1cc(C)oc1C)c1ccc2c(c1)OCO2 ?
ELG1 genotox: 11%; Rab9 promoter act: inconclusive; NPC1 prom act: 18%; SMN2 splice enh: 12%; FLuc modulator: inconclusive

Results for CN1c2ccccc2-c2nc(SCC(=O)Nc3ccccc3C(F)(F)F)ncc2S1(=O)=O ?
FLuc modulator: -3%

What do the screens show for `CCCC(=O)Nc1ccc2oc(-c3cncc(Br)c3)nc2c1`?
ELG1 genotox: 9.2µM*; Rab9 promoter act: 1.3µM*; NPC1 prom act: 1.6µM*; SMN2 splice enh: 4.5µM*; FLuc modulator: inconclusive

Results for CC(C)c1cc(C(=O)N/N=C/c2ccco2)n[nH]1 ?
ELG1 genotox: inconclusive; Rab9 promoter act: inconclusive; NPC1 prom act: inconclusive; SMN2 splice enh: 16µM*; FLuc modulator: 17µM*

How did O=C(Nc1ccc2c(c1)CN(Cc1ccc(CO)o1)CC2)c1ccc(C(F)(F)F)cc1 do in these assays?
ELG1 genotox: 17%; Rab9 promoter act: -7%; NPC1 prom act: 2%; FLuc modulator: 11µM*

How did CCCn1c(-c2ccc(F)cc2)nc2c(N3CCC(N(C)C)C3)nc(C)nc21 (configuration not stated) do in these assays?
SMN2 splice enh: -10%

How did COc1ccc(/C=C2\CCn3c2nc2cc(C(=O)O)ccc2c3=O)cc1OC do in these assays?
ELG1 genotox: 1%; Rab9 promoter act: -34%; NPC1 prom act: -3%; FLuc modulator: -4%

How did O=C(c1cc(COc2ccc(F)c(F)c2)on1)N1CCSCC1 do in these assays?
ELG1 genotox: inconclusive; Rab9 promoter act: inconclusive; NPC1 prom act: inconclusive; FLuc modulator: 17µM*

How did COc1cc(/C=C2\SC(c3ccc(C)cc3)=NC2=O)ccc1O do in these assays?
ELG1 genotox: inconclusive; Rab9 promoter act: -10%; NPC1 prom act: -2%; SMN2 splice enh: 20%; FLuc modulator: 2.7µM*

How did CC(C)(C)c1cc(NC(=O)c2ccco2)no1 do in these assays?
ELG1 genotox: 1.3µM*; Rab9 promoter act: 0.63µM*; NPC1 prom act: 1.8µM*; FLuc modulator: 5.4µM*

How did Cc1nc2cccnc2n1-c1cccc(C(=O)NCc2cccc(Cl)c2)c1 do in these assays?
FLuc modulator: -7%

Results for CN1CCc2c(sc3c2C(=O)NC(c2ccccc2)N3)C1 (configuration not stated) ?
ELG1 genotox: 0%; Rab9 promoter act: 11%; NPC1 prom act: 4%; SMN2 splice enh: 13%; FLuc modulator: inconclusive

How did Nc1c(-c2nc(-c3cccs3)no2)nnn1-c1ccc(Cl)cc1 do in these assays?
FLuc modulator: 2%

What do the screens show for `COc1ccc(NC(=O)c2ccco2)c([N+](=O)[O-])c1`?
ELG1 genotox: inconclusive; Rab9 promoter act: 2.5µM*; NPC1 prom act: inconclusive; SMN2 splice enh: 35µM*; FLuc modulator: 21µM*

Results for C[C@@H]1c2ccccc2Cn2cc3c(c21)C(=O)c1cccc(OP(=O)(O)OCc2ccccc2)c1C3=O ?
SMN2 splice enh: -8%[9.22 µM]

How did Cc1oncc1-c1csc(-c2ccccc2)n1 do in these assays?
ELG1 genotox: inconclusive; Rab9 promoter act: 29%; NPC1 prom act: 10%; SMN2 splice enh: 13%; FLuc modulator: inconclusive

What do the screens show for `C/C(=N\NC(=O)c1cc2ccccc2cc1O)c1ccccn1`?
ELG1 genotox: inconclusive; Rab9 promoter act: -24%; NPC1 prom act: 2µM*; FLuc modulator: 4.8µM*

How did Cc1ccc(C)c(/C=N/Nc2ccccn2)c1 do in these assays?
ELG1 genotox: 14%; Rab9 promoter act: -1%; NPC1 prom act: -11%; SMN2 splice enh: 19%; FLuc modulator: inconclusive

How did COCCn1c(SCc2nc3ccccc3s2)nc2ccccc21 do in these assays?
ELG1 genotox: inconclusive; Rab9 promoter act: 3.5µM*; NPC1 prom act: inconclusive; SMN2 splice enh: 10%; FLuc modulator: 12µM*

What do the screens show for `O=C(N/N=C/C=C\c1ccco1)c1ccccn1`?
ELG1 genotox: inconclusive; Rab9 promoter act: 9%; NPC1 prom act: inconclusive; FLuc modulator: inconclusive

How did C=CCn1c(C)cc(C(=O)COc2nncc3ccccc23)c1C do in these assays?
ELG1 genotox: 10µM*; Rab9 promoter act: inconclusive; NPC1 prom act: 1.4µM*; SMN2 splice enh: inconclusive; FLuc modulator: 15µM*

What do the screens show for `O=C(O)CCSC1CC(=O)N(c2ccccc2)C1=O` (configuration not stated)?
ELG1 genotox: 1%; Rab9 promoter act: 3%; NPC1 prom act: 1%; FLuc modulator: -2%

How did CC(=O)Oc1cccc(/C=C2\Sc3ccccc3C2=O)c1 do in these assays?
ELG1 genotox: -2%; Rab9 promoter act: -3%; NPC1 prom act: 0%; FLuc modulator: 1.7µM*

What do the screens show for `Cc1cc(C(=O)COC(=O)c2ccc(O)cc2)c(C)n1CC(F)(F)F`?
ELG1 genotox: inconclusive; Rab9 promoter act: 3.2µM*; NPC1 prom act: 2.8µM*

How did Cc1ccc(NC(=O)NCc2cccn2C)cc1C do in these assays?
ELG1 genotox: inconclusive; Rab9 promoter act: inconclusive; NPC1 prom act: 4µM*; FLuc modulator: inconclusive

Results for Cc1nn(-c2ccccc2)c(Cl)c1/C=N/NC(=O)CNc1n[nH]c(=O)[nH]c1=O ?
ELG1 genotox: 2%; Rab9 promoter act: -1%; NPC1 prom act: 1%; SMN2 splice enh: -9%; FLuc modulator: inconclusive

What do the screens show for `COc1ccc(CN(C)C(=O)c2ccc3c(=O)n4c(nc3c2)CCC4)cc1`?
ELG1 genotox: inconclusive; Rab9 promoter act: 1.8µM*; NPC1 prom act: 2.2µM*; FLuc modulator: 8.5µM*

Results for O=C(Nc1ccc(Cl)cc1)C1CCC(CNS(=O)(=O)c2ccc(Br)s2)CC1 (configuration not stated) ?
SMN2 splice enh: -26%; FLuc modulator: 7%

Results for Cc1cccc(Cn2c(=O)n(Cc3ccccc3)c(=O)c3c2c2cc(C)ccc2n3C)c1 ?
FLuc modulator: -3%

What do the screens show for `Cc1cc(C)cc(NC2=C(c3ccccc3)C(=O)c3ccccc32)c1`?
SMN2 splice enh: -3%; FLuc modulator: -13%

How did CCCCc1ccc(NC(=O)C2CCCO2)cc1 (configuration not stated) do in these assays?
ELG1 genotox: inconclusive; Rab9 promoter act: 2.2µM*; NPC1 prom act: 1.6µM*; SMN2 splice enh: 10µM*; FLuc modulator: 13µM*

How did COc1cccc(/C=N/n2c(=O)[nH]c3ccccc32)c1OC do in these assays?
ELG1 genotox: 15%; Rab9 promoter act: 29%; NPC1 prom act: 19%; SMN2 splice enh: inconclusive; FLuc modulator: 9.5µM*

How did O=C(NCc1cc(F)cc2c1OCCO2)[C@H]1C[C@@H]1[C@H](NP(=O)(c1ccccc1)c1ccccc1)c1ccccc1 do in these assays?
SMN2 splice enh: -12%

Compound activity deposited in PubChem by National Center for Advancing Translational Sciences (NCATS).
